Our source for the composite z-score and z-score values is PubChem BioAssay.

Activity calls are given as the source filed them.

Assay [1] is described as follows: small molecules captured by biotinylated probe aFSTL3 – biochemical, small-molecule microarray, fluorescence 635/667, stem cell growth factor project, primary screen (AID 1064).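 Also: measures binding of the biotinylated anti-FSTL3 antibody to printed compounds.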 The settings on record: higher = more signal.
The nature of assay [2]: binders from COS7 lysate, DM2A8 probe, primary screen, torsin A project, cell lysate, small-molecule microarray, fluorescence 635/667 (AID 1065). The settings on record: higher = more signal, COS7 lysate expressing mutant human TOR1A.
Assay [3] is described as follows: small molecules captured by biotinylated probe aFGF2 – biochemical, small-molecule microarray, fluorescence 635/667, stem cell growth factor project, primary screen (AID 1067).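 Also: measures binding of biotinylated aFGF2 protein to printed compounds on slides; z-score merges feature fluorescence and signal-to-noise across triplicate slides.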 The note with it: higher = more signal.
Assay [4] can be described thus: small molecules captured by biotinylated probe aFGF10 – biochemical, small-molecule microarray, fluorescence 635/667, stem cell growth factor project, primary screen (AID 1071).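 Also: score merges 667 nm spot intensity and signal to noise from triplicate slides.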 The settings on record: higher = more signal.
The target in assay [5] is Neurogenic locus notch homolog protein 2 (Homo sapiens) (UniProt Q04721). Kind of assay: small molecules binding Notch2 protein – biochemical, small-molecule microarray, 635 nm fluorescence, stem cell growth factors, primary screen (AID 1073). The settings on record: higher = more signal.
The target of assay [6] is Pro-neuregulin-1, membrane-bound isoform (Homo sapiens) (UniProt Q02297). In words: small molecules binding neuregulin-1 protein – biochemical, small-molecule microarray, fluorescence 635/667, psychiatric disease protein project, primary screen (AID 1075).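 Also: score combines 667 nm spot fluorescence with signal to noise.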 The settings on record: NRG1 binding, 635 nm fluorescence, higher = more signal.
The test system of assay [7] is Neuregulin-1 EGF-like domain. In words: small molecules binding NRG1 EGF domain – biochemical, small-molecule microarray, 635 nm fluorescence, primary screen (AID 1081).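 Also: binding of the protein to compounds printed on small-molecule microarray slides.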 The note with it: higher = more signal.
A short description of assay [8]: FRG1 expression reporter modulators in myotubes – cell-based, C2C12 myotubes, firefly/Renilla luciferase, luminescence, FRG1 inhibition for FSHD, primary screen (AID 1084). The settings on record: FRG1 promoter luciferase, higher = more signal, called active from +8 up or from −8 down.
Assay [9] in a line: small molecules captured by biotinylated probe aFST – biochemical, small-molecule microarray, fluorescence 635/667, stem cell growth factor project, primary screen (AID 1086).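 Also: score merges 667 nm fluorescence with signal-to-noise of each printed compound spot.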 The settings on record: higher = more signal.
Assay [10] is described as follows: binders of probe aHhip on microarray, primary screen, stem cell growth factor project, biochemical, small-molecule microarray, fluorescence 635/667 (AID 1087).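 Also: score merges spot fluorescence at 667nm with spot signal to noise ratio.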 The note with it: higher = more signal.
The test system of assay [11] is PRMT1 (protein arginine N-methyltransferase 1). In words: small molecules binding arginine methyltransferase PRMT1 – biochemical, small-molecule microarray, 635 nm fluorescence, primary screen (AID 1088).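 Also: binding of Prmt1 protein to compounds spotted on small-molecule microarray slides.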 The settings on record: higher = more signal.
The nature of assay [12]: growth effects on S. cerevisiae YJM789 – YJM789 clinical isolate, OD600, 24 h, basal, primary screen (AID 1089).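 Also: growth of clinical yeast isolate S. cerevisiae YJM 789 seeded 1000 cells per well; test concentration not given here.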 The settings on record: higher = more signal, called active from +8 up or from −8 down.
The nature of assay [13]: S. pombe growth modifiers, basal conditions – strain 972, OD600, 24 h, no modulator, primary screen (AID 1090).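 Also: basal condition with compound alone and no growth modifier present; test concentration not given here.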 The note with it: S. pombe 972 growth, higher = more signal, called active from +8 up or from −8 down.
The nature of assay [14]: budding yeast growth modifiers under rapamycin – strain BY4716, OD600, 96 h, primary screen (AID 1091). Also: test concentration not given here. The settings on record: S. cerevisiae BY4716 + rapamycin, higher = more signal, called active from +8 up or from −8 down.
For assay [15], the target named is Torsin-1A-interacting protein 2 (Homo sapiens) (UniProt Q8NFQ8). In words: small molecules binding lysate-expressed LULL1 – cell lysate, human LULL1 lysate, 635/667 nm fluorescence, primary screen (AID 1092).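 Also: probe is lysate of COS7 cells overexpressing human LULL1; score merges per-feature 667 nm fluorescence with signal-to-noise.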 The note with it: small-molecule microarray, hLULL1 lysate binding, 635 nm fluorescence; higher = more signal.
Assay [16] in a line: optical density change of DRC41 E. coli – strain DRC41, OD650, 24 h, E. coli filamentation project, primary screen (AID 1093).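 Also: MC1000 strain lacking acrAB efflux and sulA so SOS filamentation is blocked; test concentration not given here.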 The settings on record: E. coli DRC41 growth, higher = more signal, called active from +8 up or from −8 down.
Assay [17] can be described thus: probe aLefty2 binding to arrayed compounds – biochemical, biotinylated probe, 635/667 nm fluorescence, primary screen (AID 1094).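 Also: score merges spot fluorescence near 667 nm with spot signal-to-noise ratio.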 The note with it: small-molecule microarray, higher = more signal.
In assay [18] the test system is Noggin (protein binding on small-molecule microarray). Kind of assay: small molecules binding Noggin protein – biochemical, 635/667 nm fluorescence, primary screen (AID 1095).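 Also: score merges 667 nm feature fluorescence with signal to noise over triplicate slides.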 The note with it: 635 nm fluorescence, higher = more signal.
For assay [19], the target named is Neurogenic locus notch homolog protein 3 (Homo sapiens) (UniProt Q9UM47). In words: small molecules binding NOTCH3 protein – biochemical, 635/667 nm fluorescence, primary screen (AID 1096). The note with it: small-molecule microarray, 635 nm fluorescence, higher = more signal.
Assay [20] in a line: probe aEGFR binding to arrayed compounds – biochemical, biotinylated probe, 635/667 nm fluorescence, primary screen (AID 1097).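 Also: probe is a biotinylated anti-EGFR antibody binding compounds printed on slides; score combines fluorescence near 667 nm and signal to noise of each spot.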 The note with it: small-molecule microarray, higher = more signal.

Torsin-1A-interacting protein 2 (Homo sapiens), sequence (Q8NFQ8 whole entry, looked up): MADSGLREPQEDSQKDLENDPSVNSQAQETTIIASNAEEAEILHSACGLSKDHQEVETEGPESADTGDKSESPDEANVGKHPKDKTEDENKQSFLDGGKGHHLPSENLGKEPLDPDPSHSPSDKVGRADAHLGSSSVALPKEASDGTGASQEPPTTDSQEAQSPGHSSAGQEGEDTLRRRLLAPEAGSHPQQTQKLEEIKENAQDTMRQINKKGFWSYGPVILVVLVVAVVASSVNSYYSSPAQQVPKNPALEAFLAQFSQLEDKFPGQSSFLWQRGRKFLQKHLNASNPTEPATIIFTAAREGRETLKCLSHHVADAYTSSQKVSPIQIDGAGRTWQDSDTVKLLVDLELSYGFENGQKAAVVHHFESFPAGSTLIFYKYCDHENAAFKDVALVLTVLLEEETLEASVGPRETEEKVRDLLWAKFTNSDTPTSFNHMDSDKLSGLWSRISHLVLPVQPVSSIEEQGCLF
Neurogenic locus notch homolog protein 3 (Homo sapiens), sequence (Q9UM47 whole entry, looked up): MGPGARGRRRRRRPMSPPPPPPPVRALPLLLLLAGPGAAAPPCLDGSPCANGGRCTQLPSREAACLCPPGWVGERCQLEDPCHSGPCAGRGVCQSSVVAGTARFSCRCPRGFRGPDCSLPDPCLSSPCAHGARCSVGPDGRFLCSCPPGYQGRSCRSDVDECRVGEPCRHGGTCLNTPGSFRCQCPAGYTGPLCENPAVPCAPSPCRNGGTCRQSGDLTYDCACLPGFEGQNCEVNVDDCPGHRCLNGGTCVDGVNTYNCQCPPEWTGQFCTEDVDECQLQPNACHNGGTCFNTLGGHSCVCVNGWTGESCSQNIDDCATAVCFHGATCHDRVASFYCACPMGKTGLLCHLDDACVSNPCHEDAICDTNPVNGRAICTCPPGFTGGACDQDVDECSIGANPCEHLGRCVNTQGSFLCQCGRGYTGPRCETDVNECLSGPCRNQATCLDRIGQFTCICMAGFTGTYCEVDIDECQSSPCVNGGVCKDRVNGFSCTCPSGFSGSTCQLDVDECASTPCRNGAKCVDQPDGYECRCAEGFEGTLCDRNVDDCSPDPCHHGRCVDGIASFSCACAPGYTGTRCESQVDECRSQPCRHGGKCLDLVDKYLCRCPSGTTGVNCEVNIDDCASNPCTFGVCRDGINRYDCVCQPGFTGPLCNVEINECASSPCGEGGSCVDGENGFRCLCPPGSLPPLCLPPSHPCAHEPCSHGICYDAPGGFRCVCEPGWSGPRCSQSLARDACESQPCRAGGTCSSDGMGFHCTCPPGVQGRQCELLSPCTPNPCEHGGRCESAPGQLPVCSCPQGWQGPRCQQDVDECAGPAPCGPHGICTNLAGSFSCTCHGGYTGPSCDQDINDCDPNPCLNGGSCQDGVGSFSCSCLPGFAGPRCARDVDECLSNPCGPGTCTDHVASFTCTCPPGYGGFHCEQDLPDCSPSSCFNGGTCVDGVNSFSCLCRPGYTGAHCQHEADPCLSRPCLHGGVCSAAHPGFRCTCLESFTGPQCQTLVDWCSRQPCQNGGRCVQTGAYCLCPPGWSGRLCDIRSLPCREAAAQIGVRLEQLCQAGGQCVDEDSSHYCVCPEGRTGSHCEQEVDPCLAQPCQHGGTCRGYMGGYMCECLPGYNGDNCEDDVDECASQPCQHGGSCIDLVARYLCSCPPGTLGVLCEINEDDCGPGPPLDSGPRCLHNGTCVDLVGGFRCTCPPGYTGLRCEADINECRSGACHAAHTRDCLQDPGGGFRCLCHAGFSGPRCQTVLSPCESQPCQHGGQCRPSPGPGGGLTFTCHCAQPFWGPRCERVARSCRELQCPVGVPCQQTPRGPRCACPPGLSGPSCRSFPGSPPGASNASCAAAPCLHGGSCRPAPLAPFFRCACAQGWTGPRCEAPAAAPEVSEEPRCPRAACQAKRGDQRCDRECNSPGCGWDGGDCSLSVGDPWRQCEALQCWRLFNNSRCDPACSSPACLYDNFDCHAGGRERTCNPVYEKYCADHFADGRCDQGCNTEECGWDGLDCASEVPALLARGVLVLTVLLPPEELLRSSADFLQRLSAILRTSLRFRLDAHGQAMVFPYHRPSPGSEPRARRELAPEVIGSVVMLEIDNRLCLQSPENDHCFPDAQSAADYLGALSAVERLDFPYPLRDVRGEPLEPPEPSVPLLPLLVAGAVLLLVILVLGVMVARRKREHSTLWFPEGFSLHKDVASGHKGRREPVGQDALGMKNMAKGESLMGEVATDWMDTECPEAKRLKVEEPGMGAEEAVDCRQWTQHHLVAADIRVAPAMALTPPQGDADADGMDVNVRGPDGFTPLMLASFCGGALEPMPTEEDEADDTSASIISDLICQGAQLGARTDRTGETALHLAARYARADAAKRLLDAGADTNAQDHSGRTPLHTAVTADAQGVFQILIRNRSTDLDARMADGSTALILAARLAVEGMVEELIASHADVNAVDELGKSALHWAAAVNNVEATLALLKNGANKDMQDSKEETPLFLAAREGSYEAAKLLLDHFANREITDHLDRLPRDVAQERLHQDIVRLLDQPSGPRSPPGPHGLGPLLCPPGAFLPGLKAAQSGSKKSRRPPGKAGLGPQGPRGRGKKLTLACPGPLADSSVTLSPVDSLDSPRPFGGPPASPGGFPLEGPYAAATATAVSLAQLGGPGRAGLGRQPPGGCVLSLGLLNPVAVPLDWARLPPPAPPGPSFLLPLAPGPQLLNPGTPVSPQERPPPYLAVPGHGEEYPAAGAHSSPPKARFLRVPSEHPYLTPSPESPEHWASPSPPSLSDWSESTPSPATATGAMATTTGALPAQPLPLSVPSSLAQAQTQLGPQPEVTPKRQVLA
Pro-neuregulin-1, membrane-bound isoform (Homo sapiens), sequence (Q02297 whole entry, looked up, the tested form may be a part, canonical isoform): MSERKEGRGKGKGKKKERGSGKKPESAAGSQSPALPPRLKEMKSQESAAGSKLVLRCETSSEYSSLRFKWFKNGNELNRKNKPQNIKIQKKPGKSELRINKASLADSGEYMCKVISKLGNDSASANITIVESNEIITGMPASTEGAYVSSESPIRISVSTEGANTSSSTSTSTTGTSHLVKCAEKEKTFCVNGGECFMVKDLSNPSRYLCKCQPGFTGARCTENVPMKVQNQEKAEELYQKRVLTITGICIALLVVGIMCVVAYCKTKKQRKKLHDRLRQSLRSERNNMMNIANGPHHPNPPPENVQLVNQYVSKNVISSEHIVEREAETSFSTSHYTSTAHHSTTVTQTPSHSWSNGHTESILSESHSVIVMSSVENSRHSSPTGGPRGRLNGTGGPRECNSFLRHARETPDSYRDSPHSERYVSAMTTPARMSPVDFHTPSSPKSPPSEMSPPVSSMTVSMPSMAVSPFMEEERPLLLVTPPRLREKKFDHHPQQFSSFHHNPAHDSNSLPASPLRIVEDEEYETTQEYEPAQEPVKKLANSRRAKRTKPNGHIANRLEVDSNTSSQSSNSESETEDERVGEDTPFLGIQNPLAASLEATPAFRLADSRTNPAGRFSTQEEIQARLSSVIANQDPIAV

For `O=C1O[C@H](c2ccccc2)[C@H](c2ccccc2)N2[C@H]1[C@@H](C(=O)NC[C@H](O)c1ccccc1)[C@]1(C(=O)Nc3ccccc31)[C@H]2c1ccc(O)cc1`, the composite z-score was -0.0095 in assay [1]; 0.298 in assay [2]; -0.0342 in assay [3]; -0.111 in assay [4]; 0.633 in assay [5]; -0.199 in [6]. For the same compound, the composite z-score is 1.19 in assay [7]; 0.153 in assay [9]; 0.0542 in assay [10]; 1.39 in [11]; 2.56 in [15]; -0.134 in assay [17]. The composite z-score in assay [18] was 0.798; in assay [19], 0.608; in [20] it was -0.108. The z-score was 0.484 (inactive) in assay [8]; 0.754 (inactive) in assay [12]; 0.817 (inactive) in assay [13]; 1.7 (inactive) in [14]; -0.408 (inactive) in assay [16].

As for `C=CCC(OC(C)=O)[C@@H]1[C@@H](N(Cc2ccc(-c3cccc(C(F)(F)F)c3)o2)C(=O)Cc2ccc(OC)cc2)c2cc(OCCCO)ccc2N1C(=O)c1ccc2ccccc2c1` (stereo not given in full), the composite z-score in [1] was 0.0929; in [2], -0.404; in assay [3], -0.043; in assay [4], -0.608; in [5], -0.654; in [6], 0.522. Also, the composite z-score in [7] was -0.125; in [9], 0.234; in assay [10], -0.236; in [11], -0.485; in assay [15], 0.589; in assay [17] it was 0.0079. For the same compound, the composite z-score was 0.397 in assay [18], 0.035 in [19] and -0.127 in assay [20]. The z-score is 0.782 (inactive) in [8]; 0.514 (inactive) in [12]; 0.428 (inactive) in assay [13]; -0.645 (inactive) in assay [14]; 0.315 (inactive) in assay [16].

For the compound `CCCCN1CC=CC23O[C@@H]4C=CCOC(=O)[C@@H]4[C@H]2C(=O)N(CCCCCCO)[C@@H]3C1=O` (stereo not given in full), the composite z-score is 1.22 in assay [1]; -0.64 in assay [2]; -0.141 in [3]; -1.34 in assay [4]; -1.86 in assay [5]; 1.01 in [6]. The composite z-score is 1.3 in assay [7]; -0.581 in assay [9]; -0.134 in assay [10]; -0.598 in assay [11]; 1.57 in assay [15]; -0.0665 in assay [17]. In addition, the composite z-score is -1.84 in [18], -0.61 in assay [19] and -0.244 in assay [20]. The z-score in assay [8] was -0.0048 (inactive); in assay [12] it was -0.992 (inactive); in [13] it was -0.053 (inactive); in assay [14] it was -0.362 (inactive); in assay [16], -0.44 (inactive).

With `COCCOC(=O)N1C(=O)[C@@]2(c3ccccc31)[C@H](C(=O)N1CCCCCCC1)[C@H]1C(=O)O[C@H](c3ccccc3)[C@H](c3ccccc3)N1[C@@H]2c1ccc(OCCO)cc1`, the composite z-score in assay [1] came out at 4.16; in assay [2], 2.62; in assay [3], 1.09; in assay [4] it was 1.49; in [5], 1.75; in [6], 2.93. Also, the composite z-score in assay [7] is 1.5; in [9] it was 3.82; in assay [10], 3.98; in [11] it was 1.54; in assay [15], 4.99; in [17], 1.98. Further, the composite z-score in assay [18] amounted to 2.22; in assay [19], 1; in assay [20] it was 1.38. Also, the z-score in assay [8] is -1.64 (inactive); in assay [12], 1.9 (inactive); in [13], 1.62 (inactive); in assay [14], 4.28 (inactive); in [16] it was -0.348 (inactive).

In the case of `CCOC(=O)C[C@H]1[C@H](OC(=O)c2ccc(-c3ccccc3)cc2)[C@@H](NC(=O)c2ccccc2)c2cc(OCCCO)ccc2N1C(=O)Cc1ccc(OC)cc1`, the composite z-score in assay [1] is -0.287; in assay [2], -0.0212; in [3] it was -0.163; in [4] it was 0.0185; in assay [5] it was -0.639; in [6], -0.31. Moreover, the composite z-score in assay [7] was -0.198; in [9], -0.0166; in assay [10], -0.374; in assay [11], -0.719; in assay [15], 0.734; in [17], -0.192. Besides, the results for the composite z-score in assay [18], in assay [19] and in assay [20] were 0.23, -0.712 and -0.21, respectively. For the same compound, the z-score in assay [8] is -0.304 (inactive); in assay [12] it was 0.883 (inactive); in assay [13], -0.414 (inactive); in assay [14] it was 1.45 (inactive); in [16] it was 0.258 (inactive).
